Assay outcomes (PubChem BioAssay)
CBX7 inh = inhibitors of human CBX7 binding to H3K27me3 peptide. AlphaScreen His6-CBX7 / biotin-H3K27me3 peptide binding; stronger effect = lower value. actives 1.1% (n = 66,000). O95931. normalised signal (fraction of DMSO) (test concentration not listed); in the data active = normalised signal below about 0.5
Target sequence (O95931 whole entry, looked up): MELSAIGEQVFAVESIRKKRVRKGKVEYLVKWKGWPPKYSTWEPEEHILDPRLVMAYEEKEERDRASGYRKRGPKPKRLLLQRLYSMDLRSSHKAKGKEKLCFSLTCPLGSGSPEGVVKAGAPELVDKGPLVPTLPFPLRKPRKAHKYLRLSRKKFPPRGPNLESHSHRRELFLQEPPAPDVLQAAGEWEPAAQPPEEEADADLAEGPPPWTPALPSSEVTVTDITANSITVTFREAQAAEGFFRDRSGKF
Numbers without * were called inactive. This is one part of a sample in which hits are shown more often than they occur.

SMILES	CBX7 inh
N#Cc1nc(-c2ccccc2)oc1N1CCOCC1	0.873
CC1CC(C)CN(C(=O)CN(C)S(=O)(=O)c2cnc[nH]2)C1 (stereo unspecified)	1.22
COc1ccc(NC(=O)Cn2cc(S(=O)(=O)c3ccc(C)cc3)c(=O)c3cc(C)ccc32)cc1	0.788
Cc1c(C(=O)NCc2ccccn2)sc2ncn(CC(=O)N3CCCCC3C)c(=O)c12 (stereo unspecified)	1
Cc1cc2ncn(CC(O)COCc3ccccc3)c2cc1C (stereo unspecified)	0.0512*
COc1ccc(C(=O)N2CC(=O)Nc3ccc(F)cc3C2c2ccccc2)cc1OC (stereo unspecified)	0.965
Oc1cccc2ccc(Nc3ccccn3)nc12	0.00869*
COc1ccccc1C(CCNCc1ccc2c(c1)OCO2)c1ccc2c(c1)OCO2 (stereo unspecified)	0.791
CCc1ccccc1NC(=O)c1nn2c(C(F)(F)F)cc(-c3ccc(C)cc3)nc2c1Cl	1.05
CCCCCCc1cc(-c2[nH]ncc2-c2ccc(Br)cc2)c(O)cc1OC	0.583
CCCn1cnc2cc(NCc3ccccc3OC)ccc21	0.578
COc1ccc(OC)c(NC(=O)c2c(NCc3cccnc3)sc3c2CCC(C)C3)c1 (stereo unspecified)	0.649
Cc1ccccc1N1C(=O)c2ccccc2C1Nc1ccc(Br)cc1F (stereo unspecified)	0.968
O=C(NCc1ccccn1)c1ccc2c(=O)n(CCc3ccccc3)c(=O)[nH]c2c1	0.903
CCOC(=O)c1ccc(NC(=O)CSc2nnc(-c3cccnc3)o2)cc1	1.02
Cc1ccc(S(=O)(=O)N2CCN(c3ccc4nnc(-c5ccccc5)n4n3)CC2)cc1	0.701
COc1ccc(NC(=O)Cn2ccc3ccccc3c2=O)cc1OC	1.16
Cc1ccc(CCNC(=O)C2CCC(=O)N2Cc2ccc(C)cc2)cc1 (stereo unspecified)	1.16
COc1ccc(-c2nc(-c3ccccc3)c(-c3cccs3)[nH]2)c(OC)c1	0.537
COc1ccc(-c2csc(Nc3cccc(C(F)(F)F)c3)n2)cc1F	0.747
CCCCNC(=O)CN1C(=O)COc2ccc(C(C)(C)C)cc21	0.935
COc1ccc(CNc2ccc3c(c2)ncn3-c2ccc(C)cc2)cc1	0.272*
c1cncc(-c2nnc3ccc4ccccc4n23)c1	0.361*
CCN1CCN(CCCNC(=O)COc2ccc3c(c2)C(=O)CC(C)(C)O3)CC1	0.453*
CCCCCn1c(=O)[nH]c2cc(C(=O)NCc3ccccn3)ccc2c1=O	0.106*
SMILES	CBX7 inh
COc1ccc2c(c1)c(=O)c(S(=O)(=O)c1ccc(F)cc1)cn2CC(=O)Nc1ccc(F)cc1	0.986
COc1ccc(-n2cnc3cc(NCc4ccccc4OC)ccc32)cc1	0.314*
CC(NC(=O)c1cccnc1)C(c1cccs1)N1CCN(c2ccccc2)CC1 (stereo unspecified)	0.931
CC1CCN(c2c(NCc3ccc(C(=O)NC4CCCCCC4)cc3)c(=O)c2=O)CC1	0.992
Cc1cc2cc(CCNC(=O)COc3ccc(Cl)cc3Cl)c(=O)[nH]c2cc1C	0.964
c1ccc(-c2csc(Nc3ccccn3)n2)cc1	0.965
COc1ccc(C(=O)NCc2nnc(SCC(=O)Nc3cc(C)on3)o2)cc1OC	0.956
CCCc1noc(-c2cc(-c3ccncc3)nc3ccccc23)n1	0.436*
Cc1ccc(S(=O)(=O)c2nc(C)oc2NCc2ccccc2)cc1	0.997
O=C(CSc1nc(-c2ccccc2)[nH]c1-c1ccccc1)Nc1nccs1	0.878
O=C(C1CCN(S(=O)(=O)c2cccnc2)CC1)N1CCc2ccccc2C1	1.07
O=[N+]([O-])c1ccc(-c2cn(-c3ccccc3NCc3ccccc3)cn2)o1	0.483*
CCN(CCCNC(=O)CN1C(=O)COc2ccc(C(C)(C)C)cc21)c1cccc(C)c1	0.268*
Cc1ccc(Nc2c(-c3ccc(Cl)cc3)nc3ccccn23)cc1	0.975
Cc1ccc2cc(CCNC(=O)c3ccccc3)c(=O)[nH]c2c1C	1.1
c1ccc(-c2nnc3ccc(N4CCCC4)nn23)cc1	0.939
CC(C)NCC(O)Cn1c2c(c3ccccc31)CCCC2=O (stereo unspecified)	0.995
COc1cc2nc(/C=C\c3ccc(F)cc3)n(-c3ccc(C)cc3)c(=O)c2cc1OC	1.02
c1cc2c(cc1Nc1nc3nonc3nc1Nc1ccc3c(c1)OCO3)OCO2	0.37*
Cc1cc2ncn(C(C)c3ccccc3)c2cc1C (stereo unspecified)	1
CC(Cc1c[nH]c2ccccc12)Nc1ccc2ccccc2n1 (stereo unspecified)	0.975
